Measurements reported in ChEMBL document CHEMBL1961873, “Compounds: GSK PKIS; Assays: Nanosyn kinase panel” (2012).

Legend:
[1] = biological target: Sphingosine kinase 1 (Homo sapiens) (UniProt Q9NYA1); settings: at 1 µM;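 note: mean SPHK1 inhibition value reported from the GSK PKIS kinase panel screen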
[2] = biological target: T1, Sphingosine kinase 2 (Homo sapiens) (UniProt Q9NRA0); settings: at 0.1 µM
T1 sequence (whole entry): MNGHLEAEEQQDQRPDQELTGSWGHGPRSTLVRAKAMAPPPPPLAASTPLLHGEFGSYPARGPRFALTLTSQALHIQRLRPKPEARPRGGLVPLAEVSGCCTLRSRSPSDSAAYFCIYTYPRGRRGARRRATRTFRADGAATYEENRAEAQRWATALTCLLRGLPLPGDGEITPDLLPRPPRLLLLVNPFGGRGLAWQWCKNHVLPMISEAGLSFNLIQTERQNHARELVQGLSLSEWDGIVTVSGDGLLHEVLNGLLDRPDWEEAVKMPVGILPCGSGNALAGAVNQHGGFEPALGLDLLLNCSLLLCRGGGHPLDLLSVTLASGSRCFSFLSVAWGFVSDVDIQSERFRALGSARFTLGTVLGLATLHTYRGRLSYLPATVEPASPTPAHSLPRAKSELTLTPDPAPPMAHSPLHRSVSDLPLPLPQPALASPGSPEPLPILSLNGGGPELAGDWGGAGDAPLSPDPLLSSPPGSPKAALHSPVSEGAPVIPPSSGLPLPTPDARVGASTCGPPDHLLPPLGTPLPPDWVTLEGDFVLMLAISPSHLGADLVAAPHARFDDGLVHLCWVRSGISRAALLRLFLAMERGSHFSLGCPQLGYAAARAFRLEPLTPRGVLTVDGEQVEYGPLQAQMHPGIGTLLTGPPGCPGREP

[3] = biological target: T1, Sphingosine kinase 2 (Homo sapiens); settings: at 1 µM
[4] = biological target: Casein kinase II subunit alpha (Homo sapiens) (UniProt P68400); settings: at 0.1 µM
[5] = biological target: Casein kinase II subunit alpha (Homo sapiens) (UniProt P68400); settings: at 1 µM
[6] = biological target: T2, Inhibitor of nuclear factor kappa-B kinase subunit alpha (Homo sapiens) (UniProt O15111); settings: at 0.1 µM
T2 sequence (whole entry): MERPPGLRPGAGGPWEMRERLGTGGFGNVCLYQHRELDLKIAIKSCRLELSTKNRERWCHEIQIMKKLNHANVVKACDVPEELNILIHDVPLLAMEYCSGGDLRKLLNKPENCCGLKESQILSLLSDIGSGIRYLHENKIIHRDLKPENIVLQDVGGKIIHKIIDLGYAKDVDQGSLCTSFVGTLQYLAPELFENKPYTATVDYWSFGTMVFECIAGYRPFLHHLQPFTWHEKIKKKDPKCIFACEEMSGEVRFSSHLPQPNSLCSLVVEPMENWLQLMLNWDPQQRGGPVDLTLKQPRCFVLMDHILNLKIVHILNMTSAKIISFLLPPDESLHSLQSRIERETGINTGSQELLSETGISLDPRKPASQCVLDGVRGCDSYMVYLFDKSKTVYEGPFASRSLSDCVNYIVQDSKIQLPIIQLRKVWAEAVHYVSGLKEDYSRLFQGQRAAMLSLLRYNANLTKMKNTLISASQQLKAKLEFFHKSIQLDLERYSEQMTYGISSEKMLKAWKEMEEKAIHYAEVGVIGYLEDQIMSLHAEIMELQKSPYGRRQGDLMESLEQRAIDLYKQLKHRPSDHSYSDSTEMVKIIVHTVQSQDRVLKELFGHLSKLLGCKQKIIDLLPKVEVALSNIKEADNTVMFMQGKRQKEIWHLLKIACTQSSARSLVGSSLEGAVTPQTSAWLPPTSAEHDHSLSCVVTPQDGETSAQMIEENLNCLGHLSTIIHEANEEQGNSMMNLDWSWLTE

[7] = biological target: T2, Inhibitor of nuclear factor kappa-B kinase subunit alpha (Homo sapiens); settings: at 1 µM
[8] = biological target: T3, Inhibitor of nuclear factor kappa-B kinase subunit beta (Homo sapiens) (UniProt O14920); settings: at 0.1 µM
T3 sequence (whole entry): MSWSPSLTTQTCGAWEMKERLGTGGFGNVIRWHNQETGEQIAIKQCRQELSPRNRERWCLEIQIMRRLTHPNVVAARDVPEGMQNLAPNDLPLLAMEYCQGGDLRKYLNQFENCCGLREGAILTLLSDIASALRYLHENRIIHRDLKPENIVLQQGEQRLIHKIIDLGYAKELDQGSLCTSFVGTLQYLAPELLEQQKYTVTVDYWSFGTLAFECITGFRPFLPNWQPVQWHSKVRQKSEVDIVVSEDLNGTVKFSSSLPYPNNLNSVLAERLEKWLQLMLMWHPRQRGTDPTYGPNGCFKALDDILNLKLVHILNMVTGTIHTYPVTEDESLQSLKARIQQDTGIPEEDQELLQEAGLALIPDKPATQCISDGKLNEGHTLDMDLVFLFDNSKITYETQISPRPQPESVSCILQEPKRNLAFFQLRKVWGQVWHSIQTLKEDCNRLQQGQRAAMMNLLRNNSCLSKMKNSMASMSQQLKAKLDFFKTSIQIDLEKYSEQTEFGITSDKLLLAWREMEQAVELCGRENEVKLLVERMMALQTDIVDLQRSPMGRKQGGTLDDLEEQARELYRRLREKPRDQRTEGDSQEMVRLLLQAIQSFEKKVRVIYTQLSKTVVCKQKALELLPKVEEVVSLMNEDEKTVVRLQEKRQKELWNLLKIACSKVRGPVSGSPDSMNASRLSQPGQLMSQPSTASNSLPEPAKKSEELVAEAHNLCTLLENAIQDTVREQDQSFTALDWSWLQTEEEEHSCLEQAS

[9] = biological target: T3, Inhibitor of nuclear factor kappa-B kinase subunit beta (Homo sapiens); settings: at 1 µM
[10] = biological target: T4, Inhibitor of nuclear factor kappa-B kinase subunit epsilon (Homo sapiens) (UniProt Q14164); settings: at 0.1 µM
T4 sequence (whole entry): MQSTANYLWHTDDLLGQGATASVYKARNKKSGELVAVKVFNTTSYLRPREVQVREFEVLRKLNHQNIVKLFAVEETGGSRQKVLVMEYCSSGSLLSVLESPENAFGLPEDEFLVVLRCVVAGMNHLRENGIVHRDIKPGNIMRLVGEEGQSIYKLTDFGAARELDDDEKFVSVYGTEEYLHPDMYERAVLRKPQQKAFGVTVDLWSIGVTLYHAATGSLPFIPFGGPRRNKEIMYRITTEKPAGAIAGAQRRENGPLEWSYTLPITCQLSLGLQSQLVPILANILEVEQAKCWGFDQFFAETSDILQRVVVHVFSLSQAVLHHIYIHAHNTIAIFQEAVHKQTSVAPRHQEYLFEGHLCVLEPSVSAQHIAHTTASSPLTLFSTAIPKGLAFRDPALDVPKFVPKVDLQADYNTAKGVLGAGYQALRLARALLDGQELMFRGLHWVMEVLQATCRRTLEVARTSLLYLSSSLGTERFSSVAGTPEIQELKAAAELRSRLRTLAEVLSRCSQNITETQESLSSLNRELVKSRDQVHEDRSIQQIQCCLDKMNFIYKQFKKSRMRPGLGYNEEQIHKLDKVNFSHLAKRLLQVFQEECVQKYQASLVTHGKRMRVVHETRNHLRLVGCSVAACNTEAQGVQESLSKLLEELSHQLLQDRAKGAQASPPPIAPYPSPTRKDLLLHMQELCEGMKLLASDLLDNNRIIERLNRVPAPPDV

[11] = biological target: T4, Inhibitor of nuclear factor kappa-B kinase subunit epsilon (Homo sapiens); settings: at 1 µM
[12] = biological target: T5, Serine/threonine-protein kinase Nek1 (Homo sapiens) (UniProt Q96PY6); settings: at 0.1 µM
T5 sequence (whole entry): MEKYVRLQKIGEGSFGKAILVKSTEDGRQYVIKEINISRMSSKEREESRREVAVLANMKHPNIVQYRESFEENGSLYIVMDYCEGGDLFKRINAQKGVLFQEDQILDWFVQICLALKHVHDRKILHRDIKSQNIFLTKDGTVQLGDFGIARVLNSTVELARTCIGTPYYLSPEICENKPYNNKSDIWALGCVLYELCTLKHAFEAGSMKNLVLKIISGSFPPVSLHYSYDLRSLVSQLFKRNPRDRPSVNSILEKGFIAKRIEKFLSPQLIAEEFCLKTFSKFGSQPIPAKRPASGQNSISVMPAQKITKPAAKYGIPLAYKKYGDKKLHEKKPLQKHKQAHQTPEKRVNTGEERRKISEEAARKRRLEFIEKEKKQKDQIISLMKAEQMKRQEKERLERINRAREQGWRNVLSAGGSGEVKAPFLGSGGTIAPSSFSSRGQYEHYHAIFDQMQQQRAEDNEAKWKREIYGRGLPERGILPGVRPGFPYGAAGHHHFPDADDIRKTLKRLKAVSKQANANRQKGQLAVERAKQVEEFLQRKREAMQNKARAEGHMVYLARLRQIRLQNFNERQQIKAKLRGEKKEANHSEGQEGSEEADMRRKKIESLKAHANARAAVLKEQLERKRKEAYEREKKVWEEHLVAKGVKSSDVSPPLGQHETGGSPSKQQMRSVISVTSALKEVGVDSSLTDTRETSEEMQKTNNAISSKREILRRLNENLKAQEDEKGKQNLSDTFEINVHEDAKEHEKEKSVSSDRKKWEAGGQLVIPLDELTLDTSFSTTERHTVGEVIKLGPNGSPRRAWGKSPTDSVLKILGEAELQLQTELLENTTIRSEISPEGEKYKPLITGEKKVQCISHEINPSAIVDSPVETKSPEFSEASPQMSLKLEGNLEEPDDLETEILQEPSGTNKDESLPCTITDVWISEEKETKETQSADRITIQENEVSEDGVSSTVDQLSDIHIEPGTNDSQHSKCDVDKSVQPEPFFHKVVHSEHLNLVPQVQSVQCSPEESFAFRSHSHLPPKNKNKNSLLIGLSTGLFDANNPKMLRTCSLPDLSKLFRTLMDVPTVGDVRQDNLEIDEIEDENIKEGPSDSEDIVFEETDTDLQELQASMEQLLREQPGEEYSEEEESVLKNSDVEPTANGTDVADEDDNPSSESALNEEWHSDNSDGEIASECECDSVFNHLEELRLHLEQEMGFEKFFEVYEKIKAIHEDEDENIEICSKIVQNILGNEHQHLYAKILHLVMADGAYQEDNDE

[13] = biological target: T5, Serine/threonine-protein kinase Nek1 (Homo sapiens); settings: at 1 µM
[14] = biological target: T6, Serine/threonine-protein kinase Nek2 (Homo sapiens) (UniProt P51955); settings: at 0.1 µM
T6 sequence (whole entry): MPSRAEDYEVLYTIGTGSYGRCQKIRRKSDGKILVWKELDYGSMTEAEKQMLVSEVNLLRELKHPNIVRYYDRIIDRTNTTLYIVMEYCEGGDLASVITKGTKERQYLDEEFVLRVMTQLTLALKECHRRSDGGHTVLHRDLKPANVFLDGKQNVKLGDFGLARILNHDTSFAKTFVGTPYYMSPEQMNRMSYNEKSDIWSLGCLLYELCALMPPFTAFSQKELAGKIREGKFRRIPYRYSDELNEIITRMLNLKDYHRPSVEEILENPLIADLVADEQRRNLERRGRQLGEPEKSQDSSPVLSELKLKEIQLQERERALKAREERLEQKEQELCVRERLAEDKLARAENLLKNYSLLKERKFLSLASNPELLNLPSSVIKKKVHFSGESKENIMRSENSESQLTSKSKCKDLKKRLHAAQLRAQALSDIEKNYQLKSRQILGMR

[15] = biological target: T6, Serine/threonine-protein kinase Nek2 (Homo sapiens); settings: at 1 µM
[16] = biological target: Serine/threonine-protein kinase Nek6 (Homo sapiens) (UniProt Q9HC98); settings: at 0.1 µM
[17] = biological target: Serine/threonine-protein kinase Nek6 (Homo sapiens) (UniProt Q9HC98); settings: at 1 µM
[18] = biological target: Serine/threonine-protein kinase Nek7 (Homo sapiens) (UniProt Q8TDX7); settings: at 0.1 µM
[19] = biological target: Serine/threonine-protein kinase Nek7 (Homo sapiens) (UniProt Q8TDX7); settings: at 1 µM
[20] = biological target: T7, Serine/threonine-protein kinase Nek9 (Homo sapiens) (UniProt Q8TD19); settings: at 0.1 µM;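 note: reported value is the mean percent inhibition of NEK9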
T7 sequence (whole entry): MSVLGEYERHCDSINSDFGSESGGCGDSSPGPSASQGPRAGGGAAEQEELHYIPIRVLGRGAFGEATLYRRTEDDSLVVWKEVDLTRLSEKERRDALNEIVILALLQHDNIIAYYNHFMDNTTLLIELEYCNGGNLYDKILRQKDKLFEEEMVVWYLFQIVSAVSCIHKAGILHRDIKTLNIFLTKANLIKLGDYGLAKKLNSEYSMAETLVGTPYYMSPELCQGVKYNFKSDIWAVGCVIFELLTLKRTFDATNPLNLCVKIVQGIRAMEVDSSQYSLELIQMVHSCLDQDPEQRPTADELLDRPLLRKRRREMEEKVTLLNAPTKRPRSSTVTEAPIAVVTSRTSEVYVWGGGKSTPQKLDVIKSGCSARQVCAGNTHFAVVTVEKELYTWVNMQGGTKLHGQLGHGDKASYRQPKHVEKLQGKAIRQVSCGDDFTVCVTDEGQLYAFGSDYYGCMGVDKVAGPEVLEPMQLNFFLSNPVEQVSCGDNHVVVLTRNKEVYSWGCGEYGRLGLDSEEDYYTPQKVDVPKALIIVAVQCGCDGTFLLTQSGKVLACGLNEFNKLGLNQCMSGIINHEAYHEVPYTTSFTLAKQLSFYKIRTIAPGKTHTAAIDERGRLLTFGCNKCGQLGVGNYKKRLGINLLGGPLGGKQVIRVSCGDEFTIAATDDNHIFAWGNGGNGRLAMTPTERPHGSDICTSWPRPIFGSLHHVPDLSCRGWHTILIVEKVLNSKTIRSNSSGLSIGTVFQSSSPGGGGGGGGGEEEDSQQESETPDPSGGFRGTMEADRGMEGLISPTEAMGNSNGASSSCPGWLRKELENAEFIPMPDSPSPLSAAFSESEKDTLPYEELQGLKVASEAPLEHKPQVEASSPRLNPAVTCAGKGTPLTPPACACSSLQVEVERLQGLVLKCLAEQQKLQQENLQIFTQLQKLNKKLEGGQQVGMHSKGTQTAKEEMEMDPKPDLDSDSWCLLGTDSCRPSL

Casein kinase II subunit alpha (Homo sapiens), sequence (P68400 whole entry, looked up): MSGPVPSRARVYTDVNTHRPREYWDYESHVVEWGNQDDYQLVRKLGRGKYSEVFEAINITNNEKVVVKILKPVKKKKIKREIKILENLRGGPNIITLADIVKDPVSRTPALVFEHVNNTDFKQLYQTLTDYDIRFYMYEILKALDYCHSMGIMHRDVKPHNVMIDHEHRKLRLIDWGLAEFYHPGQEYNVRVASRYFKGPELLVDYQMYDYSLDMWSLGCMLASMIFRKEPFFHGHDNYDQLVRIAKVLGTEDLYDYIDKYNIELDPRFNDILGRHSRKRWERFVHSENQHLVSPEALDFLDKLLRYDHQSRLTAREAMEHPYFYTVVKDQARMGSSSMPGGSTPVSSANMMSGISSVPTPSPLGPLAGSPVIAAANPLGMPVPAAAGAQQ
Serine/threonine-protein kinase Nek7 (Homo sapiens), sequence (Q8TDX7 whole entry, looked up): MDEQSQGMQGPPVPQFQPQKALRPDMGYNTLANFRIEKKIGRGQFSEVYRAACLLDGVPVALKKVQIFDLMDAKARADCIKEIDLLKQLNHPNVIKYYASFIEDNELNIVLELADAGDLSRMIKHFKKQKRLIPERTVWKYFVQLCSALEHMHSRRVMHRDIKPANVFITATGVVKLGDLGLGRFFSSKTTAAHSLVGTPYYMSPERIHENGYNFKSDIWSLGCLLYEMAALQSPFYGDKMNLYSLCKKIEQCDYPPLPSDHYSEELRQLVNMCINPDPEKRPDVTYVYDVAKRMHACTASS
Serine/threonine-protein kinase Nek6 (Homo sapiens), sequence (Q9HC98 whole entry): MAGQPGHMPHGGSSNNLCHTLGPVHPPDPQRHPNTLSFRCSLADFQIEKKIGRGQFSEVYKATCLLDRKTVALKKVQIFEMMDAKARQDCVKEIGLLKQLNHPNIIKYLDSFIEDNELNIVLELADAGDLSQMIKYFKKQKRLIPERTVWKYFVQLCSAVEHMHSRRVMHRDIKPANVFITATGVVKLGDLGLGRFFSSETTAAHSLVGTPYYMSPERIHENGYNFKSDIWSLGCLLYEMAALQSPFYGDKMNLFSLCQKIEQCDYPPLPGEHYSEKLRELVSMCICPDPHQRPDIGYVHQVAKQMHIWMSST
Sphingosine kinase 1 (Homo sapiens), sequence (Q9NYA1 whole entry): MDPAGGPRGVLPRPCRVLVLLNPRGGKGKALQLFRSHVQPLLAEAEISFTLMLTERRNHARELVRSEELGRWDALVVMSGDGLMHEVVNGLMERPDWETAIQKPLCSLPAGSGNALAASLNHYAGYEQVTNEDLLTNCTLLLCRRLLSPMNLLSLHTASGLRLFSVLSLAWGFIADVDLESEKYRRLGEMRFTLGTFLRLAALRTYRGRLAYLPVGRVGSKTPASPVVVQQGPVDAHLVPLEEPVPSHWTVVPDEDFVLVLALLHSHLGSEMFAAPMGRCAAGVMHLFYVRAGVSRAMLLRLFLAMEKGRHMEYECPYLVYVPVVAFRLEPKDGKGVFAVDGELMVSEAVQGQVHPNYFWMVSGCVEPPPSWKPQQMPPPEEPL

Row | Compound | inhibition [1] [%] | inhibition [2] [%] | inhibition [3] [%] | inhibition [4] [%] | inhibition [5] [%] | inhibition [6] [%] | inhibition [7] [%] | inhibition [8] [%] | inhibition [9] [%] | inhibition [10] [%] | inhibition [11] [%] | inhibition [12] [%] | inhibition [13] [%] | inhibition [14] [%] | inhibition [15] [%] | inhibition [16] [%] | inhibition [17] [%] | inhibition [18] [%] | inhibition [19] [%] | inhibition [20] [%]
1 | NS(=O)(=O)c1ccc(N/N=C2\C(=O)Nc3ccc(Cl)cc32)cc1 | -4.27 | 0 | -3.44 | 4.94 | 14 | -0.36 | 10.7 | 4.8 | 5.46 | 7.49 | 8.2 | 2.48 | 3.33 | 4.08 | 4.1 | 4.79 | 4.93 | 2.88 | 3.63 | 7.35
2 | COc1cc(Nc2nccc(-c3cnn4ncccc34)n2)cc(OC)c1 | 0.57 | 0 | 0.21 | 8.84 | 42.7 | 17.4 | 71.4 | 5.71 | 24.5 | 5.75 | 28.2 | 2.05 | 19.3 | 2.03 | 12 | -0.86 | 2.06 | 2.07 | 3.54 | 17.3
